Reference: the supplement of paper PMC7695840

How the values were obtained:
[1] = tested on: Staphylococcus aureus MW2 delta-mecA (mecA-); assay: normalized GFP fluorescence (growth of mecA- strain) (fraction of control range); higher = more growth of mecA- strain; conditions: compound concentration: 150 uM; cefoxitin: subinhibitory; fluorescent label: GFP
In short: (§1)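 A 1:1 mix of pre-induced S. aureus MW2 cells, DsRed-labeled with the gene and GFP-labeled without it, was grown in LB with a daily-set subinhibitory antibiotic dose on 150 μM compound (1.5% DMSO) in 1536-well plates, single replicate. Growth lasted 20 h at 37 °C, 90% humidity, without shaking, and DsRed (540/590) and GFP (485/520) were then read. Channels were scaled per plate to single-strain control medians, and plates with high untreated ratios and rows with DsRed/GFP >10 were removed.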

[2] = tested on: Staphylococcus aureus MW2 (mecA+); assay: normalized DsRed fluorescence (growth of mecA+ strain) (fraction of control range); higher = more growth of mecA+ strain; conditions: compound concentration: 150 uM; cefoxitin: subinhibitory; fluorescent label: DsRed
In short: as §1

| SMILES | normalized GFP fluorescence [1] | normalized DsRed fluorescence [2] |
| --- | --- | --- |
| C[N+](C)(C)CCOP(=O)(O)OP(=O)([O-])OC[C@H]1O[C@@H](n2ccc(N)nc2=O)[C@H](O)[C@@H]1O | 0.342 | 0.78 |
| CCc1c2c(nc3ccc(OC(=O)N4CCC(N5CCCCC5)CC4)cc13)-c1cc3c(c(=O)n1C2)COC(=O)[C@]3(O)CC | 0.461 | 0.626 |
| CCC1(C)OC(=O)N(C)C1=O (stereo unspecified) | 0.387 | 0.876 |
| NCC[C@H](O)C(=O)N[C@@H]1C[C@H](N)[C@@H](O[C@H]2O[C@H](CN)[C@@H](O)[C@H](O)[C@H]2O)[C@H](O)[C@H]1O[C@H]1O[C@H](CO)[C@@H](O)[C@H](N)[C@H]1O [Amikacin hydrate] | 0.412 | 0.639 |
| CCCN(CCC)S(=O)(=O)c1ccc(C(=O)O)cc1 | 0.462 | 0.343 |
| O=C(O)CCC(=O)Nc1ccc(S(=O)(=O)Nc2nccs2)cc1 | 0.332 | 1.01 |
| CC1=C(/C=C/C(C)=C/C=C/C(C)=C\C(=O)O)C(C)(C)CCC1 | 0.0602 | 0.671 |
| CC(=O)[C@H]1CC[C@H]2[C@@H]3C[C@H](C)C4=CC(=O)CC[C@]4(C)[C@H]3[C@@H](O)C[C@]12C | 0.258 | 0.378 |
| O=C(O)CCCCCCCC(=O)O | 0.422 | 0.443 |
| CC(=O)NCCCS(=O)(=O)O | 0.628 | 0.742 |
| C[C@@H]1[C@H](O)[C@@H](C)/C=C/C=C/C=C/C=C/C=C/C=C/C=C/[C@H](O[C@@H]2O[C@H](C)[C@@H](O)[C@H](N)[C@@H]2O)C[C@@H]2O[C@](O)(C[C@@H](O)C[C@@H](O)[C@H](O)CC[C@@H](O)C[C@@H](O)CC(=O)O[C@H]1C)C[C@H](O)[C@H]2C(=O)O | 0.269 | 0.735 |
| NNCCc1ccccc1 | 0.153 | 0.707 |
| N[C@@H](Cc1c[nH]c2ccccc12)C(=O)O | 0.368 | 0.604 |
| OC[C@H]1O[C@H]([S-])[C@H](O)[C@@H](O)[C@@H]1O.[Au+] | 0.232 | 0.538 |
| CCC1(C)CC(=O)NC1=O (stereo unspecified) | 0.678 | 0.691 |
| Clc1ccccc1CN1CCc2sccc2C1 | 0.281 | 0.684 |
| NS(=O)(=O)c1cc2c(cc1Cl)NC(C1CC3C=CC1C3)NS2(=O)=O (stereo unspecified) | 0.463 | 0.69 |

| SMILES | normalized GFP fluorescence [1] | normalized DsRed fluorescence [2] |
| --- | --- | --- |
| CC(=O)N[C@H]1[C@H]([C@H](O)[C@H](O)CO)OC(C(=O)O)=C[C@@H]1NC(=N)N [Zanamivir (Relenza)] | 0.233 | 0.719 |
| Nc1ncn([C@H]2C[C@H](O)[C@@H](CO)O2)c(=O)n1 [Decitabine] | 0.242 | 0.802 |
| O=C1CN(/N=C/c2ccc([N+](=O)[O-])o2)C(=O)N1 | 0.0054 | 0.0533 |
| CCOC(=O)[C@H](CCc1ccccc1)N[C@H]1CCc2ccccc2N(CC(=O)O)C1=O | -0.00401 | 1.44 |
| COc1ccc2c3c1O[C@H]1C[C@@H](O)C=C[C@@]31CCN(C)C2 | 0.508 | 0.677 |
| C[C@]12C=CC(=O)C=C1CC[C@@H]1[C@@H]2[C@@H](O)C[C@@]2(C)[C@H]1CC[C@]2(O)C(=O)COC(=O)CCC(=O)O | 0.461 | 1.04 |
| CC1Cc2ccccc2N1NC(=O)c1ccc(Cl)c(S(N)(=O)=O)c1 (stereo unspecified) | 0.39 | 0.625 |
| CC(=O)c1ccc2c(c1)N(CCCN(C)C)c1ccccc1S2 | 0.165 | 1.27 |
| CC(=O)O[C@H]1C[C@@H]2CC[C@@H]3[C@H](CC[C@@]4(C)[C@H]3C[C@H]([N+]3(C)CCCCC3)[C@@H]4OC(C)=O)[C@@]2(C)C[C@@H]1N1CCCCC1 | 0.425 | 0.572 |
| CCOC(=O)[C@H](CCc1ccccc1)N[C@@H](C)C(=O)N1[C@H](C(=O)O)C[C@@H]2CCC[C@@H]21 | 0.338 | 0.71 |
| O=C(NC(Cc1cc(=O)[nH]c2ccccc12)C(=O)O)c1ccc(Cl)cc1 (stereo unspecified) [Rebamipide] | 0.175 | 0.942 |
| C[C@]12CC[C@@H]3c4ccc(O)cc4C[C@@H](CCCCCCCCC[S+]([O-])CCCC(F)(F)C(F)(F)F)[C@H]3[C@@H]1CC[C@@H]2O (stereo partly specified) | 0.185 | 0.667 |
| CN[C@@H]1[C@H](O[C@H]2[C@H](O[C@H]3[C@H](O)[C@@H](O)[C@H](NC(=N)N)[C@@H](O)[C@@H]3NC(=N)N)O[C@@H](C)[C@]2(O)CO)O[C@@H](CO)[C@H](O)[C@H]1O | 0.292 | 0.832 |
| CCOC(=O)[N-]c1c[n+](N2CCOCC2)no1 | 0.369 | 0.863 |
| CN1C(C(=O)Nc2ccccn2)=C(O)c2sc(Cl)cc2S1(=O)=O | 0.116 | 0.318 |
| CN(C)CCc1c[nH]c2ccc(C[C@H]3COC(=O)N3)cc12 | 0.31 | 0.962 |
